Consider 16 compounds from PubChem BioAssay (EPA / NIEHS).

Where “and” joins values, the source holds several entries; their conditions need not be identical. Identical values can stand only once. Inconclusive results are not listed. Some structures have more than one record in an assay (separate samples or runs), and their calls can disagree. Calls of active or inactive are those of the source. How the source made its calls, unless noted: active means hit-call score of the fitted dose curve at least 0.9, where 1 is the maximum; inactive means score below 0.9.

A short description of assay [1]: CCTE_Shafer_MEA_acute_spike_number: CCTE's Neural Acute Assay for Total Number of Spikes, Shafer Lab (AID 2284008).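 On AC50: curve fitted for decrease in spike count so AC50 reflects inhibitors.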 The method, boiled down: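 Rat primary cortical neurons on 48-well MEA plates, DIV 13 or 15, at 37 C. 40 min baseline then 40 min with compound (0.03-40 uM); spikes detected at 8x rms noise, expressed as percent change from baseline.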
Assay [2] can be described thus: CCTE_Shafer_MEA_acute_firing_rate_mean: CCTE's Neural Acute Assay for Mean Firing Rate, Shafer Lab (AID 2284009).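 Further: analyzed for loss of signal so actives lower firing rate relative to DMSO.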 The method, boiled down:
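Primary rat cortical neurons on 16-electrode MEA wells were exposed on DIV 13 or 15 to compound (0.03-40 uM). Spike counts per recording time, averaged over electrodes, were compared between 40-min baseline and 40-min post-exposure recordings as percent change.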

Assay [3] in a line: CCTE_Shafer_MEA_acute_burst_number: CCTE's Neural Acute Assay for Single-Electrode Bursts, Shafer Lab (AID 2284013). The method, boiled down: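 Primary rat cortical neurons on 16-electrode MEA wells, DIV 13 or 15, exposed to compound (0.03-40 uM; ≥3 wells); 40-min recordings at 37 C before and after treatment. Burst count expressed as percent change from baseline, DMSO as negative control.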

Assay [4] in a line: CCTE_Shafer_MEA_acute_burst_duration_mean: CCTE's Neural Acute Assay for Mean Burst Duration, Shafer Lab (AID 2284014).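 Further: hits are decreases in mean burst duration relative to DMSO controls.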 The method, boiled down: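 Mean burst duration was compared between a 40 min baseline and a 40 min recording in the presence of compound (0.03-40 uM, 37 C), giving percent change per well. Cultures were rat cortical neurons at DIV 13 or 15; wells needed ≥10 active electrodes.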

Assay [5] can be described thus: CCTE_Shafer_MEA_acute_per_burst_spike_number_mean: CCTE's Neural Acute Assay for Average Number of Spikes Per Burst, Shafer Lab (AID 2284015).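 Further: hits are decreases in mean spikes per burst versus baseline.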 The method, boiled down: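 We recorded spontaneous network firing of rat cortical neurons for 40 min before and 40 min during exposure to compound at 0.03-40 uM, at 37 C. Spikes were detected adaptively at 8x rms noise, and the change in average spikes per burst was fitted against DMSO.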

A short description of assay [6]: CCTE_Shafer_MEA_acute_interburst_interval_mean: CCTE's Neural Acute Assay for Mean Interburst Interval, Shafer Lab (AID 2284016).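 Further: percent change of mean interburst interval versus each well's own pre-dose baseline; curves fitted for decrease in interburst interval relative to DMSO.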 The method, boiled down:
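MEA recording of spontaneous network bursting in primary rat cortical cultures; mean interburst interval was compared before and after a 40-min compound exposure (0.03-40 uM) and expressed as percent change, relative to DMSO.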

The nature of assay [7]: CCTE_Shafer_MEA_acute_burst_percentage_mean: CCTE's Neural Acute Assay for Percentage of Spikes in a Burst, Shafer Lab (AID 2284017).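 Further: curve fitted for loss of signal so potency reflects decreased burst percentage.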 The method, boiled down:
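Compounds were tested at 0.03-40 uM on primary rat cortical neuron networks grown over microelectrodes, with at least three wells per compound. Spontaneous firing was recorded for 40 min before and 40 min after dosing, and the change in burst percentage was computed per well.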

Assay [8] in a line: CCTE_Shafer_MEA_acute_per_network_burst_spike_number_std: CCTE's Neural Acute Assay for Standard Deviation of Number of Spikes in a Network Burst, Shafer Lab (AID 2284020).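 Further: fitted for decrease in spike-number SD versus DMSO so actives lower it.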 The method, boiled down: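 Endpoint: percent change from 40 min baseline in standard deviation of spikes per network burst, after 40 min compound exposure (0.03-40 uM, 37 C). Cortical rat neurons on MEA at DIV 13 or 15; spikes detected at 8x rms noise, 300-5000 Hz band-pass.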

Assay [9] can be described thus: CCTE_Shafer_MEA_acute_per_network_burst_electrodes_number_mean: CCTE's Neural Acute Assay for Mean Number of Electrodes in a Network Burst, Shafer Lab (AID 2284021).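 Further: curves fitted for decreases only so hits reduce electrodes per burst.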 The method, boiled down:
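Rat primary cortical neurons on 48-well MEAs, DIV 13 or 15, were treated at 0.03-40 uM. Spikes were detected at 8x rms noise and recorded at 37 C. The mean electrodes per network burst in a 40 min exposure recording was expressed as percent change from a 40 min baseline.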

A short description of assay [10]: CCTE_Shafer_MEA_acute_network_burst_percentage: CCTE's Neural Acute Assay for Percentage of Network Bursts, Shafer Lab (AID 2284022).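 Further: curves fitted for loss so actives lower network burst percentage.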 The method, boiled down: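 Rat primary cortical neuron networks on 48-well MEA plates, DIV 13 or 15, treated acutely with compound (0.03-40 uM, at least three wells). Percent of spikes within network bursts compared between 40-min recordings before and during exposure at 37 C, expressed as percent change.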

Assay [11] is described as follows: CCTE_Shafer_MEA_acute_cross_correlation_HWHM: CCTE's Neural Acute Assay for Cross Correlation at Half Width at Half Maximum, Shafer Lab (AID 2284026).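 Further: percent change per well from pre-dose baseline in spike cross-correlogram half width; hits are a decrease in cross-correlogram half width relative to DMSO.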 The method, boiled down:
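Rat primary cortical neurons on 48-well MEA plates; 40-min baseline and 40-min post-exposure recordings at 37 C on DIV 13 or 15, compounds 0.03-40 uM. Spikes detected at 8x rms noise; percent change in cross-correlogram HWHM per well vs baseline.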

Assay [12] is described as follows: CCTE_Shafer_MEA_acute_LDH: CCTE's Lactate Dehydrogenase Assay for Cytotoxicity in the Neural Acute Assay, Shafer Lab (AID 2284086; active means hit-call score of the fitted dose curve at least 0.9, where 1 is the maximum;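 further: active means LDH release rises above DMSO vehicle level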). The method, boiled down: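 LDH released during 40 min compound exposure of primary rat cortical cultures, quantified by absorbance at 490 nm in collected medium. Fitting direction positive versus DMSO vehicle.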
Read-out in the next assay: KRT18 (gene 3875)
Briefly: BSK_BE3C_Keratin818: BioMAP Diversity Plus: BE3C Assay for Keratin 818 Biomarker Activity (AID 2284282). The note with it: primary human bronchial epithelial cells. The method, boiled down:
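ELISA readout of Keratin 8/18 in human primary bronchial epithelial cultures after 24 h chemical exposure, DMSO baseline. Parallel SRB staining (0.1%, TCA-fixed, 560 nm) served as cytotoxicity check.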

A short description of assay [13]: CCTE_Deisenroth_5AR_NBTE_donor: CCTE's 5alpha-reductase NanoBRET Target Engagement Assay […], Deisenroth Lab (AID 2284319). The note with it: actives raise or lower the signal. The method, boiled down:
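In this secondary endpoint, donor luminescence from SRD5A2-NanoLuc in transfected HEK293T flags artifacts. Test chemical (10 nM - 29.9 uM) is present five hours, tracer the last two; mock-tracer wells run plate-matched; data fitted bidirectionally against DMSO.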
(In general: In BRET a luciferase serves as donor, and the signal depends on an acceptor being close.)

A further assay has as its system SRD5A2 (gene 6716). Briefly: CCTE_Deisenroth_5AR_NBTE_ratio: CCTE's 5alpha-reductase NanoBRET Target Engagement Assay - Ratio, Deisenroth Lab (AID 2284322). The note with it: actives raise or lower the signal. The method, boiled down: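 HEK293T cells transiently expressing an SRD5A2-NanoLuc fusion (20 h post-transfection) were exposed to test chemical (10 nM - 29.9 uM, 8 points) for 3 h, then testosterone tracer for a further 2 h. Acceptor/donor BRET ratio was fitted bidirectionally against DMSO baseline.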

Assay [14] in a line: CCTE_Padilla_ZF_Score.General: CCTE's 144 Hour Post-fertilization zebrafish Assay Score for General Malformation, Padilla Lab (AID 2284411). The method, boiled down: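 Malformation, death and hatching were scored at 6 dpf by two blinded observers under a stereo microscope. Embryos were dosed singly from 6-8 hpf in sealed plates of 10% Hanks' at 26C and rinsed on 5 dpf; DMSO baseline.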

Assay [15] addresses Retinoic acid receptor alpha (Homo sapiens) (UniProt P10276). Briefly: ATG_RARa_TRANS: Attagene TRANS-FACTORIAL HepG2 Assay for human Retinoic Acid Receptor alpha (RARa) (AID 2283005; active means hit-call score of the fitted dose curve at least 0.9, where 1 is the maximum). The method, boiled down:
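Reporter transcripts, measured by RT-PCR with fluorescent labeling and capillary electrophoresis after 24 h dosing, reflect activity of an exogenous human RARa–GAL4 fusion in transiently transfected HepG2. Fitted for increase relative to DMSO.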

Assay [16] has as its target Estrogen receptor (Homo sapiens) (UniProt P03372). Briefly: NVS_NR_hER: NovaScreen (NVS) Nuclear Receptor Binding Assay for human Estrogen Receptor (ER) (AID 2283348; active means hit-call score of the fitted dose curve at least 0.9, where 1 is the maximum). The method, boiled down:
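Cell-free MCF7-derived ER preparation, specific radioligand displaced by test compound, read by scintillation counting 18 h post-dosing. Duplicate single-point 25 uM screen, then concentration-response confirmation; DMSO baseline.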

Assay [17] has as its target rat Thyrotropin Releasing Hormone Receptor (TRH), Trhr (gene 25570) (UniProt Q01717). Briefly: NVS_GPCR_rTRH: NovaScreen (NVS) G Protein-Coupled Receptor Assay for rat Thyrotropin Releasing Hormone Receptor (TRH) (AID 2283329; active means hit-call score of the fitted dose curve at least 0.9, where 1 is the maximum;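 further: hit means lower bound tracer signal versus DMSO baseline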). The method, boiled down:
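Test compounds are screened at 25 uM in duplicate against radioligand binding in rat forebrain membranes, with active pairs followed up over a concentration range. Detection uses filter-based radiodetection after a 4 h exposure.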

The next assay concerns rat CYP2B1, gene 24300. Briefly: NVS_ADME_rCYP2B1: NovaScreen (NVS) CYP450-related Enzyme Activity (ADME) Assay for rat CYP2B1 (AID 2283117; active means hit-call score of the fitted dose curve at least 0.9, where 1 is the maximum). The method, boiled down:
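Cell-free fluorescence enzyme assay, recombinant rat CYP2B1, 0.75 h after dosing. Single-concentration duplicates at 10 uM preceded concentration series (max 20 uM) for actives; acetonitrile as negative-control baseline.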

Estrogen receptor (Homo sapiens), sequence (P03372 whole entry, looked up): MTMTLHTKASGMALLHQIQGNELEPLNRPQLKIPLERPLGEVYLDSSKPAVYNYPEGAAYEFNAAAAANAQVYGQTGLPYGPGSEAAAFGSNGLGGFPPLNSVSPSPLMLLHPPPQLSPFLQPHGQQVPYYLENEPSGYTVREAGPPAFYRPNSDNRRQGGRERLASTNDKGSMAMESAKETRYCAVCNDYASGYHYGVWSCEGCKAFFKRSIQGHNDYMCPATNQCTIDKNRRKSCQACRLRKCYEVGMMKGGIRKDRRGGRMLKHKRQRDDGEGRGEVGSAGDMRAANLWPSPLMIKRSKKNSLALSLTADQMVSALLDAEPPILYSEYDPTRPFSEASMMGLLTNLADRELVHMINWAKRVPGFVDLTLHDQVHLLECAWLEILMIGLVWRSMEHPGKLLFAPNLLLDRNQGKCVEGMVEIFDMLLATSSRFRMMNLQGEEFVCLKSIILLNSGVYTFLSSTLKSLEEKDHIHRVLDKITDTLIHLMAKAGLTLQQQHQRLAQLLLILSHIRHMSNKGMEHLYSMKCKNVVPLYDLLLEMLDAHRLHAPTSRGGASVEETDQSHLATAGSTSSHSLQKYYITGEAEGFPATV
rat Thyrotropin Releasing Hormone Receptor (TRH), Trhr (gene 25570), sequence (Q01717 whole entry, looked up): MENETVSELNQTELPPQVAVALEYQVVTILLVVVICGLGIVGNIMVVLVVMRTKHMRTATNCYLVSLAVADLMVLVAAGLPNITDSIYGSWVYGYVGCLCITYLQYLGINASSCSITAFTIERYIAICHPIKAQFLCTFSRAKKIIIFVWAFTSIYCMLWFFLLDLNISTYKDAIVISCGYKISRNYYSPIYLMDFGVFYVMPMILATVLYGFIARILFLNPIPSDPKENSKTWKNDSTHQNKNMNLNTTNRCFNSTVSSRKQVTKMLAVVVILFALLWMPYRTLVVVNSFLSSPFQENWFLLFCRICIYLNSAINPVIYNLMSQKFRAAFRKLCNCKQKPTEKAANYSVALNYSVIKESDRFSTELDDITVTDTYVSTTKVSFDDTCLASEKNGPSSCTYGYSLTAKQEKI
Retinoic acid receptor alpha (Homo sapiens), sequence (P10276 whole entry, looked up, the tested form may be a part): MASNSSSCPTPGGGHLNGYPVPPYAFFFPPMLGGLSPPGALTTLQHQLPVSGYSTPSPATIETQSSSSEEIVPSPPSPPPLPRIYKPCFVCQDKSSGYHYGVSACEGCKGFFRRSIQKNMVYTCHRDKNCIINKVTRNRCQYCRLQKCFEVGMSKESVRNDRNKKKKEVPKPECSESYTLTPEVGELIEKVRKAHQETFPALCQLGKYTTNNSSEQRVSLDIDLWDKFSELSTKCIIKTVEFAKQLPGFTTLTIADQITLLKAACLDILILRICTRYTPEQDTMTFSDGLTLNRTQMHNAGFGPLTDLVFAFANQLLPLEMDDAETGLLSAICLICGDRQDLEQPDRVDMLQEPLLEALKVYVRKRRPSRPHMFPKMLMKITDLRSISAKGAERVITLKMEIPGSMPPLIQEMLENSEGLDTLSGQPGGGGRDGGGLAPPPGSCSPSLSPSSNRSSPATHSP

With `COc1ccc(CO)cc1`, the result in assay [1], in [2], in [3], in assay [4], in assay [6] and in assay [8] was inactive. The call (in assay [9]; in assay [10]; in assay [11]; in assay [12]; with KRT18 (gene 3875)) was inactive. Moreover, the AC50 in [5] was 3.71 µM (active); in assay [7], 3.79 µM (active).
With `CC(C)c1ccc(O)cc1`, the compound was called inactive (in [13]; with SRD5A2 (gene 6716)).
For `CC(C)COP(=O)(OCC(C)C)OCC(C)C`, the call in [14] was inactive.
As to `CCC1CCC(=O)O1` (stereo not drawn), in [15], the compound was classed as inactive.
Take `O=C1C=CC(=O)C=C1`: the call in assay [14] was inactive.
Take `CCCCOP(=O)(O)OCCCC`: in assay [16], the compound was classed as inactive.
In the case of `C=CCN(CC=C)C(=O)C(Cl)Cl`, the compound was called inactive in assay [17].
For the compound `CCOP(=O)(OCC)OCC`, in assay [15], the compound was classed as inactive.
Consider `CCCCCCCCCCCCCCCC[N+](C)(C)C`, for which the compound was called inactive (in assay [17]; in the assay with SRD5A2 (gene 6716)). Moreover, the AC50 in [13] was 16.3 µM (active).
Regarding `CCCOC(=O)c1ccccc1C(=O)OCCC`, in [14], the compound was called inactive.
Consider `CC(=O)c1cc2c(cc1C)C(C)(C)C(C)CC2(C)C` (stereo not drawn), for which the call (in assay [17]; in [13]; in the assay with SRD5A2 (gene 6716)) was inactive.
Consider `O=C(O)c1cc[c]([Hg][Cl])cc1`, for which the compound was called inactive in [16].
Take `Oc1ccc(C2(c3ccc(O)cc3)c3ccccc3-c3ccccc32)cc1`: the AC50 in assay [16] is 0.644 µM (active); in [1], 0.00882 µM (active); in [2], 0.00883 µM (active); in assay [3], 0.0359 µM (active); in assay [5], 20.5 µM (active); in assay [7], 24.8 µM (active). Further, the AC50 in assay [8] was 23.1 µM (active); in assay [10] it was 26.4 µM (active); in [11], 28.1 µM (active); with KRT18 (gene 3875), 0.15 µM (active). For the same compound, the compound was called inactive (in [4]; in assay [6]; in assay [9]; in assay [12]; in the assay with KRT18 (gene 3875)).
In the case of `[N-]=[N+]=CC(=O)OC[C@H](N)C(=O)O`, the result in assay [15] was inactive.
For the compound `CCN(CC)CCOc1ccc(C(=C(Cl)c2ccccc2)c2ccccc2)cc1`, in the assay on rat CYP2B1, gene 24300, the AC50 is 7.35 µM (active) and 7.71 µM (active); the result was inactive.
In the case of `O=c1c(-c2ccc(O)cc2)coc2cc(O)cc(O)c12`, in the assay with rat CYP2B1, gene 24300, the compound was classed as inactive.

As a reminder, the AC50 is the concentration at which the activity in the assay is half-maximal.
